According to PubChem BioAssay (Tox21):
Values without a mark were called inactive. Inconclusive results are not listed. Where a call stands in place of a potency, no number is given. Activity calls are given as the source filed them. Unless noted, calls follow the shape of the dose curve; as a rule, active = well fitted curve in the direction sought with a large enough effect in the repeat runs; inconclusive = weak or mixed curves; inactive = no such curve, though single readings can be large; an effect the other way counts as inactive or inconclusive.

Legend:
[1] = qHTS assay to identify small molecule antagonists of the estrogen related receptor (ERR) signaling pathway from Tox21 library - cell viability counter screen (AID 1224834); also: nearly all actives have a fitted effect of over 30% in size
Method in brief: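 Viability readout (CellTiter-Fluor fluorescence, 30 min at 37 C) multiplexed with the ERR assay; cells treated 17.5 h at 37 C with compounds delivered in DMSO.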

[2] = biological target: Luciferin 4-monooxygenase (Photinus pyralis) (UniProt P08659); experiment: qHTS assay to identify small molecule inhibitors of firefly luciferase (AID 1224835); also: nearly all actives have a fitted effect of over 25% in size; also: potency is read from the fitted curve at half-maximal effect
Method in brief: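 Biochemical qHTS: compounds run as interplate titrations against purified firefly enzyme, with D-luciferin and ATP each at its KM concentration. Light output recorded by CCD imaging.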

[3] = qHTS assay to identify small molecule agonists of the constitutive androstane receptor (CAR) signaling pathway - cell viability counter screen (AID 1224836); also: nearly all actives have a fitted effect of over 45% in size
Method in brief: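 Cells were seeded and incubated 4 hrs. Compounds were added across 15 concentrations together with PK11195 at 0.75 uM final. Plates were incubated 23 hrs at 37 C. CellTiter-Fluor was added and fluorescence measured.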

[4] = qHTS assay to identify small molecule antagonists of the constitutive androstane receptor (CAR) signaling pathway - cell viability counter screen (AID 1224837); also: nearly all actives have a fitted effect of over 45% in size
Method in brief: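 Fluorescence from CellTiter-Fluor served as the viability signal. Human hepatoma HepG2 cells stably bearing hCAR and CYP2B6-2.2kb received compound plus CITCO (50 nM final) for 23 hr.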

[5] = biological target: Nuclear receptor subfamily 1 group I member 3 (Homo sapiens) (UniProt Q14994); experiment: qHTS assay to identify small molecule antagonists of the constitutive androstane receptor (CAR) signaling pathway (AID 1224838);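 also: HepG2 cells stably expressing hCAR with CYP2B6 luciferase reporter stimulated by CITCO; nearly all actives have a fitted effect of over 40% in size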
Method in brief: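 Quantitative HTS in double-stable HepG2-CYP2B6-hCAR cells. After 4 h plating, cells get compound (15 concentrations) and CITCO at 50 nM final, incubate 24 h at 37 C, then ONE-Glo luminescence is read.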

[6] = biological target: Nuclear receptor subfamily 1 group I member 3 (Homo sapiens) (UniProt Q14994); experiment: qHTS assay to identify small molecule agonists of the constitutive androstane receptor (CAR) signaling pathway (AID 1224839); also: nearly all actives have a fitted effect of over 15% in size; also: potency is read from the fitted curve at half-maximal effect;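 as to activation: HepG2 cells stably carrying human CAR and a CYP2B6 luciferase reporter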
Method in brief: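 Cells were plated and incubated 4 hrs, then dosed with compounds at 15 concentrations. PK11195 was added to 0.75 uM final. After 24 hrs at 37 C, luciferase luminescence was measured.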

[7] = qHTS assay to identify small molecule antagonists of the estrogen related receptor signaling pathway with the pleiotropic PPARgamma coactivator (PGC) from Tox21 10K library - cell viability counter screen (AID 1224840; active = well fitted cell-killing curve with a large enough effect in the repeat runs, not every such curve was filed as active; also: nearly all actives have a fitted effect of over 40% in size)
Method in brief: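 Compounds in DMSO, alongside positive and negative controls, were pinned onto PGC/ERR cells (2,000 per well). Exposure lasted 17.5 hours at 37 C, followed by a 30-minute CellTiter-Fluor incubation and fluorescence reading.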

[8] = biological target: Thyrotropin receptor (Homo sapiens) (UniProt P16473); experiment: qHTS assay to identify small molecule agonists of the thyroid stimulating hormone receptor (TSHR) signaling pathway (AID 1224843; calls by dose curve; also: nearly all actives have a fitted effect of over 45% in size)
Method in brief: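 TSHR-HEK293 cells in agonist mode, 30 min room-temperature step, then cAMP measured by competitive HTRF (cAMP-d2 with anti-cAMP cryptate) after 1 h at room temperature. Tested at 15 concentrations in triplicate.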

[9] = qHTS assay to identify small molecule agonists of the hypoxia (HIF-1) signaling pathway - cell viability counter screen (AID 1224844; calls by dose curve; also: nearly all actives have a fitted effect of over 50% in size)
Method in brief: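 Luminescent ATP content (CellTiter-Glo, 30 min, room temperature) served as the viability measure in HRE-bla ME-180 cells exposed to compounds for 17 hrs in low-serum medium (0.5% dialyzed FBS).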

[10] = qHTS assay to identify small molecule agonists of H2AX (AID 1224845; active = well fitted activation curve with a large enough effect in the signal ratio in the repeat runs, not every such curve was filed as active; the % refers to the signal ratio; also: potency is read from the fitted curve at half-maximal effect)
Method in brief: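 Wild-type CHO-K1 cells, plated overnight, exposed 3hr at 37C to 15 concentrations (0.76% DMSO final). Lysed, then HTRF anti-pH2AX (S139) cryptate and anti-H2AX-d2 antibodies, 24 hr room temperature; 665/620 nm emission read.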

[11] = qHTS assay to identify small molecule agonists of H2AX - cell viability counter screen (AID 1224847; calls by dose curve; also: top concentration of the series differs between compounds; nearly all actives have a fitted effect of over 30% in size)
Method in brief: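 Cytotoxicity counter screen in wild-type CHO-K1 cells: a 3 hr compound treatment at 37C across 15 concentrations, followed by CellTiter-Glo luminescence to gauge viable cells.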

[12] = qHTS RealTime-Glo MT Cell Viability Assay in HepG2 cells - 24 hour (AID 1224867); also: nearly all actives have a fitted effect of over 50% in size
Method in brief: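 Viability was tracked continuously by NanoLuc luminescence from prosubstrate reduced by living HepG2 cells, at successive time points over 40 h of compound exposure. Cells with reagent were preincubated 5 h at 37 °C before compound addition.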

[13] = qHTS RealTime-Glo MT Cell Viability Assay in HEK293 cells - 32 hour (AID 1224868); also: top concentration of the series differs between compounds; nearly all actives have a fitted effect of over 50% in size
Method in brief: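 Viability tracked continuously by luminescence as live cells reduce a prosubstrate for NanoLuc; HEK293 cells preincubated 5 h, compound-treated at 37 C, and read at 0, 8, 16, 24, 32 and 40 h.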

[14] = A CellTox Green Cytotoxicity Assay to monitor cytotoxicity in HEK293 cells - 0 hour (AID 1224869); also: nearly all actives have a fitted effect of over 50% in size; also: potency is read from the fitted curve at half-maximal effect
Method in brief: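 Each value comes from one timepoint of a single continuous run in which HEK293 cells with CellTox Green were exposed to compound for up to 40 h at 37 C, dye fluorescence rising with cell death.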

[15] = qHTS RealTime-Glo MT Cell Viability Assay in HepG2 cells - 40 hour (AID 1224870); also: nearly all actives have a fitted effect of over 50% in size
Method in brief: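 HepG2 cells (600/well) mixed with RealTime-Glo MT reagent, settled 5 h at 37 C/5% CO2 before compound addition. Nonlytic NanoLuc luminescence from viable-cell prosubstrate reduction read repeatedly during 40 h treatment at 37 C.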

[16] = qHTS assay to identify small molecule agonists of the hypoxia (HIF-1) signaling pathway (AID 1224846; active = well fitted activation curve with a large enough effect in the signal ratio in the repeat runs, not every such curve was filed as active; the % refers to the signal ratio)
Method in brief: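 Measured by blue/green FRET after loading CCF4-AM: beta-lactamase expressed from a hypoxia response element in ME-180 cells. Test agents were delivered in DMSO and left 17 hrs; cells had been plated 5 hrs earlier in low-serum (0.5% dialyzed FBS) medium.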

[17] = qHTS assay to identify small molecule antagonists of the estrogen related receptor signaling pathway with the pleiotropic PPARgamma coactivator (PGC) from Tox21 10K library (AID 1224841; call rule not given here)
Method in brief: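 Compound exposure ran 18 hours at 37 C in PGC/ERR cells (2,000/well) that had first rested 6 hours in a 37 C/5% CO2 incubator. Luciferase activity was then detected with One-Glo after a 30-minute room-temperature step.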

[18] = qHTS assay to identify small molecule agonists of the estrogen related receptor signaling pathway with the pleiotropic PPARgamma coactivator (PGC) from Tox21 10K library (AID 1224842); also: nearly all actives have a fitted effect of over 15% in size
Method in brief: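 PGC/ERR reporter cell line, 2,000 cells per well, incubated 6 h at 37 C before 23 nL compound in DMSO was added. After 18 h at 37 C, One-Glo luminescence read following 30 min at room temperature.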

[19] = qHTS assay to identify small molecule antagonists of the estrogen related receptor (ERR) signaling pathway from Tox21 library (AID 1224848); also: nearly all actives have a fitted effect of over 50% in size
Method in brief: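 ERR reporter cell line (from NTP) seeded 2,000 cells/well, rested 6 h at 37 C/5% CO2, then pin-dosed with compounds in DMSO. After 18 h at 37 C, ONE-Glo added; luminescence read after 30 min at room temperature.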

[20] = qHTS assay to identify small molecule agonists of the estrogen related receptor (ERR) signaling pathway from Tox21 library (AID 1224849; calls by dose curve; also: nearly all actives have a fitted effect of over 15% in size); settings: ERR reporter cell line, ONE-Glo luciferase, 18 h; at 92.4 µM (top of the series) unless noted
Method in brief: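 We plated ERR reporter cells, waited 6 h, added compounds in DMSO by pin tool and incubated them 18 h at 37 C. ONE-Glo was then added and luminescence read after 30 min.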

Sequence of Thyrotropin receptor (Homo sapiens) (P16473 whole entry, looked up): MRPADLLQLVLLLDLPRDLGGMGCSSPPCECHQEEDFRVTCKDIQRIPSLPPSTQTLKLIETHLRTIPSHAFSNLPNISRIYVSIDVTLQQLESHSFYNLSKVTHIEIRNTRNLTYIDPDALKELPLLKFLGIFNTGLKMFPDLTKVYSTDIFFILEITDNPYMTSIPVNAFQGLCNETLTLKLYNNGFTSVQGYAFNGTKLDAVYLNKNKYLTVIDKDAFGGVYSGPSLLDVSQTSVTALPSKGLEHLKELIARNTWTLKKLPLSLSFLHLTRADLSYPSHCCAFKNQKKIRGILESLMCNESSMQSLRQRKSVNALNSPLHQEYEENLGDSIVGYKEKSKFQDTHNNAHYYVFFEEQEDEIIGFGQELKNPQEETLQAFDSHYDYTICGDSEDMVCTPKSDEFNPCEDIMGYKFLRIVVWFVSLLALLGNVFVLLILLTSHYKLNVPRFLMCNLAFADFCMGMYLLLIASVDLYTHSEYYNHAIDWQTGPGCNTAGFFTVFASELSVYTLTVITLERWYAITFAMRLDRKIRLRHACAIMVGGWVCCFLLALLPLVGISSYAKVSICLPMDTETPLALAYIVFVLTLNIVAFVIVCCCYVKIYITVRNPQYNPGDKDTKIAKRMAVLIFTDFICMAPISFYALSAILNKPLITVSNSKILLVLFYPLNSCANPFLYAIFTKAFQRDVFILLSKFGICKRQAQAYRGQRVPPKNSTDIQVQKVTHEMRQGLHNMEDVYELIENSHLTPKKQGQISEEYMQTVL
Sequence of Nuclear receptor subfamily 1 group I member 3 (Homo sapiens) (Q14994 whole entry, looked up): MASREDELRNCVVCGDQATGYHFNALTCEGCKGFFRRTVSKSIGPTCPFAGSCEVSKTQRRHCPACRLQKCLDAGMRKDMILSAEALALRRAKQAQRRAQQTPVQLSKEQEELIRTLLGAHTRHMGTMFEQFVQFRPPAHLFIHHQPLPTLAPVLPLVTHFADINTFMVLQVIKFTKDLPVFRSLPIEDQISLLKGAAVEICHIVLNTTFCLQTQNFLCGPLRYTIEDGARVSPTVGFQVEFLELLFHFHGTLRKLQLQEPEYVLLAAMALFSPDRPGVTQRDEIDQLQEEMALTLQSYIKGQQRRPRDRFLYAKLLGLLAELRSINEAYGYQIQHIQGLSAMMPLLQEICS
Sequence of Luciferin 4-monooxygenase (Photinus pyralis) (P08659 whole entry, looked up): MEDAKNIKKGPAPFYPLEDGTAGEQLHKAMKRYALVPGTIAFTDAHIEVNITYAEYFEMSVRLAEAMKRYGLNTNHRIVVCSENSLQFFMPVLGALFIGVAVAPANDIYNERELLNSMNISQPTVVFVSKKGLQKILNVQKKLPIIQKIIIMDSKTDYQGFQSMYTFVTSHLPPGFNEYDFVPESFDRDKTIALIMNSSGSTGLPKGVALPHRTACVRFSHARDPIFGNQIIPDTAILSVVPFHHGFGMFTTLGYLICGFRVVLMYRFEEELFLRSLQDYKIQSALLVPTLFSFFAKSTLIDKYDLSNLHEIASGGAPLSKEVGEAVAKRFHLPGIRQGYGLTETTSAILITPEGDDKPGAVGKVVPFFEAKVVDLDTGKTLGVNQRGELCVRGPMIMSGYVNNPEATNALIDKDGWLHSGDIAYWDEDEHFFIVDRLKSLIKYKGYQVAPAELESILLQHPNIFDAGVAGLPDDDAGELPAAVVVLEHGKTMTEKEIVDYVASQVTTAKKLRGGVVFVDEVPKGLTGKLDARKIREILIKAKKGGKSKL

| SMILES | Potency [1] | Potency [2] | Potency [3] | Potency [4] | Potency [5] | Potency [6] | Potency [7] | Potency [8] | Potency [9] | Potency [10] | Potency [11] | Potency [12] | Potency [13] | Potency [14] | Potency [15] | outcome [16] | Potency [17] | outcome [18] | Potency [19] | activity change, positive = activation [20] |
| --- | --- | --- | --- | --- | --- | --- | --- | --- | --- | --- | --- | --- | --- | --- | --- | --- | --- | --- | --- | --- |
| O=C(Cc1ccccc1)OCc1ccccc1 | inactive | 20.2 µM (active) | inactive | inactive | inactive | inactive | inactive | inactive | inactive | inactive | inactive | inactive | inactive | inactive | inactive | – | – | – | – | – |
| CC(C)[N+](=O)[O-] | inactive | inactive | inactive | inactive | inactive | inactive | inactive | inactive | inactive | inactive | inactive | inactive | inactive | inactive | inactive | inactive | – | – | – | – |
| CN(N=O)C(N)=O | inactive | inactive | inactive | inactive | inactive | inactive | inactive | – | inactive | inactive | inactive | inactive | inactive | inactive | inactive | inactive | – | – | – | – |
| ClCC(Cl)(Cl)Cl | inactive | inactive | inactive | inactive | inactive | inactive | inactive | – | inactive | inactive | inactive | inactive | inactive | inactive | inactive | inactive | – | – | – | – |
| NC(=O)c1cc([N+](=O)[O-])cc([N+](=O)[O-])c1 | inactive | inactive | inactive | inactive | – | – | inactive | inactive | inactive | inactive | inactive | inactive | inactive | inactive | inactive | inactive | – | – | – | – |
| CN1C(=S)CN=C(c2ccccc2)c2cc(Cl)ccc21 | inactive | inactive | inactive | inactive | inactive | – | inactive | inactive | inactive | – | inactive | inactive | – | 5.35 µM (active) | inactive | inactive | – | – | – | – |
| CCOC(=O)/C=C(C)/C=C/C[C@@H](C)CCCC(C)C | inactive | inactive | inactive | inactive | inactive | inactive | inactive | – | inactive | 113 µM (active) | – | – | inactive | inactive | inactive | inactive | – | – | – | – |
| CNC(=O)Oc1ccc(N(C)C)c(C)c1 | inactive | inactive | inactive | inactive | inactive | – | inactive | inactive | inactive | inactive | inactive | inactive | inactive | inactive | inactive | inactive | inactive | inactive | inactive | – |
| CCOC(=O)NC(=S)Nc1ccccc1NC(=S)NC(=O)OCC | inactive | inactive | inactive | inactive | – | – | inactive | – | inactive | inactive | inactive | inactive | – | inactive | inactive | inactive | inactive | inactive | inactive | 11.4% (active) |
| O=C(Oc1ccc(Br)cc1)N1CCN2CCC1CC2 | inactive | inactive | inactive | inactive | – | – | inactive | inactive | inactive | inactive | inactive | inactive | inactive | inactive | inactive | inactive | – | – | – | – |
| CCC/C(=N\OCC)C1=C(O)CC(CC(C)SCC)CC1=O (stereo unspecified) | inactive | inactive | inactive | inactive | inactive | – | inactive | – | inactive | inactive | – | inactive | – | inactive | inactive | inactive | – | – | – | – |
| N#Cc1ccncc1 | inactive | inactive | inactive | inactive | – | – | inactive | – | inactive | – | inactive | inactive | inactive | inactive | inactive | inactive | inactive | inactive | inactive | 5.77% |
| COc1cc2c(cc1OC)[C@@]13CCN4CC5=CCO[C@H]6CC(=O)N2[C@H]1[C@H]6[C@H]5C[C@H]43 | inactive | inactive | inactive | inactive | inactive | inactive | inactive | – | inactive | inactive | inactive | inactive | inactive | inactive | inactive | inactive | – | – | – | – |
| Cc1ccccc1CO[C@@H]1C[C@@]2(C(C)C)CC[C@]1(C)O2 | inactive | inactive | inactive | inactive | inactive | inactive | inactive | – | inactive | – | – | inactive | inactive | inactive | inactive | inactive | – | – | – | – |
| CCN(CC)CCOC(=O)C(C)(c1ccccc1)c1ccccc1 | inactive | inactive | inactive | inactive | inactive | – | inactive | inactive | inactive | inactive | inactive | inactive | inactive | inactive | inactive | inactive | inactive | inactive | inactive | 0.519% [at 42.5 µM] |
| O=C1CN2CCOC2(c2ccccc2Cl)c2cc(Cl)ccc2N1 (stereo unspecified) | inactive | inactive | inactive | inactive | inactive | – | inactive | inactive | inactive | inactive | inactive | inactive | inactive | inactive | inactive | inactive | – | – | – | – |
| CCc1cc2c(s1)-n1c(C)nnc1CN=C2c1ccccc1Cl | inactive | inactive | inactive | inactive | – | inactive | inactive | – | – | inactive | inactive | – | – | – | inactive | inactive | inactive | inactive | inactive | – |
| CC1(C)CON(Cc2ccccc2Cl)C1=O | inactive | inactive | inactive | inactive | inactive | 48.6 µM (active) | inactive | – | inactive | inactive | inactive | – | inactive | inactive | inactive | inactive | – | – | – | – |
